In PubChem BioAssay one finds composite z-score and z-score data, which are given here for six compounds.

The source made the active and inactive calls.

The test system of assay [1] is Plasmodium falciparum Sir2 (PF13_0152, Sir2A). The experiment in a line: Plasmodium falciparum Sir2A binding compounds – biochemical, small-molecule microarray, 635 nm fluorescence, primary screen (AID 1098).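 Further: score merges spot fluorescence intensity with its signal-to-noise ratio.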 The settings on record: fluorescence 635 nm, higher = more signal.
Assay [2] is described as follows: probe aDKK1 binding to arrayed compounds – biochemical, biotinylated probe, 635/667 nm fluorescence, primary screen (AID 1099).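 Further: score merges 667nm spot fluorescence with signal to noise across triplicate slides.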 Conditions: small-molecule microarray, higher = more signal.
Assay [3] can be described thus: probe aCHRDL2 binding to arrayed compounds – biochemical, biotinylated probe, 635/667 nm fluorescence, primary screen (AID 1100). The settings on record: small-molecule microarray, higher = more signal.
Assay [4] in a line: change in splice reporter luminescence, either direction, cell-based, HEK293, spliceosome inhibition project, primary screen (AID 1101).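 Further: HEK293 cells carrying a splicing-competent luciferase reporter gene; test concentration not given here.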 The settings on record: HEK293 splicing luciferase reporter, 24 h, higher = more signal, called active from +8 up or from −8 down.
In assay [5] the target is Fibroblast growth factor 10 (Homo sapiens) (UniProt O15520). The experiment in a line: compounds binding fibroblast growth factor 10 – biochemical, small-molecule microarray, 635 nm fluorescence, primary screen (AID 1102). Conditions: FGF10 binding, fluorescence 635 nm, higher = more signal.
Sequence of Fibroblast growth factor 10 (Homo sapiens) (O15520 whole entry, looked up): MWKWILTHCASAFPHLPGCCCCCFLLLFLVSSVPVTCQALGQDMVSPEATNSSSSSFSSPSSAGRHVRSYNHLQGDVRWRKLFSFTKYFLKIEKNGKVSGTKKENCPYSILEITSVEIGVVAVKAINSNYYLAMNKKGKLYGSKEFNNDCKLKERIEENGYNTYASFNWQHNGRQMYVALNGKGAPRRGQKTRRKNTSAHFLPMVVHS
The test system of assay [6] is glycogen synthase kinase-3 (GSK3A per assay name; protocol says GSK3B). Nature of the assay: compounds binding glycogen synthase kinase-3 – biochemical, small-molecule microarray, 635 nm fluorescence, GSK3A, primary screen (AID 1103). Further: the record names both GSK3A and GSK3B. Conditions: fluorescence 635 nm, higher = more signal.
The target of assay [7] is Epidermal growth factor receptor (Homo sapiens) (UniProt P00533). Nature of the assay: compounds binding epidermal growth factor receptor – biochemical, small-molecule microarray, 635 nm fluorescence, primary screen (AID 1104).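 Further: score merges 667 nm emission intensity with spot signal to noise over triplicate slides.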 The settings on record: EGFR binding, higher = more signal.
Sequence of Epidermal growth factor receptor (Homo sapiens) (P00533 whole entry, looked up): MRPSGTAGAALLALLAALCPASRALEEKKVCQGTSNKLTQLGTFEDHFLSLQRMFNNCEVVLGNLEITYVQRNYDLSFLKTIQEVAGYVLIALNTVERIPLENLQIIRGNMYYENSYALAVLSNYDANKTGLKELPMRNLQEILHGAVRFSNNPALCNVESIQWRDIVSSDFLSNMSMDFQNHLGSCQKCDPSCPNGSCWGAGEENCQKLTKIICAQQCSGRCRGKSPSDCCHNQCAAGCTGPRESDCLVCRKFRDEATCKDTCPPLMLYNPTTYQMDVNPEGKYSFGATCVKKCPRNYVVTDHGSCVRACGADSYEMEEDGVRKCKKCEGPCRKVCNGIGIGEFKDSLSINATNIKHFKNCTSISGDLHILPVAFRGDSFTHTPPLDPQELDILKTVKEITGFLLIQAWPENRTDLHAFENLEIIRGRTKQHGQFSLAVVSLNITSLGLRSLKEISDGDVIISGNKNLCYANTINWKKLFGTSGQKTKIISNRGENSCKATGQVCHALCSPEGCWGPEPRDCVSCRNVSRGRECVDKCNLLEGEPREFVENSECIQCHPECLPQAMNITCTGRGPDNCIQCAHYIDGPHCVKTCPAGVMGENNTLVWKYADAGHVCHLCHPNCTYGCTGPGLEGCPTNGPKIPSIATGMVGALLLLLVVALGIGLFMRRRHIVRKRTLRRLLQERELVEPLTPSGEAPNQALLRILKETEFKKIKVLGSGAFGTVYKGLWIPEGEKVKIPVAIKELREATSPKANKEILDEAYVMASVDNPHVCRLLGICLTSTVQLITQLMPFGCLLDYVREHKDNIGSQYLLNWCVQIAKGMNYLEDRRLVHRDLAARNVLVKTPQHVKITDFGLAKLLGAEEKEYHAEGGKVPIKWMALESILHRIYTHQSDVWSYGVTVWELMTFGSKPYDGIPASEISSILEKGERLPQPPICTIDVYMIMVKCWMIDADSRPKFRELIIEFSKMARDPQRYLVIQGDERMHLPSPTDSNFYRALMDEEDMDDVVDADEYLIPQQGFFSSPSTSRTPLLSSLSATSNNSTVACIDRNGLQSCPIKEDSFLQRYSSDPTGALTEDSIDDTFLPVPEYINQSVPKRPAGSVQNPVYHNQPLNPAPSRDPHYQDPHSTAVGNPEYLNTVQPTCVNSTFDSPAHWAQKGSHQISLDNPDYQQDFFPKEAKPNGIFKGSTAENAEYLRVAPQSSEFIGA
Assay [8] deals with Follistatin-related protein 3 (Homo sapiens) (UniProt O95633). Nature of the assay: compounds binding follistatin-related protein 3 – biochemical, small-molecule microarray, 635 nm fluorescence, primary screen (AID 1105).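 Further: score merges emission near 667 nm and signal to noise per printed spot across three slides.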 Conditions: FSTL3 binding, higher = more signal.
Sequence of Follistatin-related protein 3 (Homo sapiens) (O95633 whole entry, looked up): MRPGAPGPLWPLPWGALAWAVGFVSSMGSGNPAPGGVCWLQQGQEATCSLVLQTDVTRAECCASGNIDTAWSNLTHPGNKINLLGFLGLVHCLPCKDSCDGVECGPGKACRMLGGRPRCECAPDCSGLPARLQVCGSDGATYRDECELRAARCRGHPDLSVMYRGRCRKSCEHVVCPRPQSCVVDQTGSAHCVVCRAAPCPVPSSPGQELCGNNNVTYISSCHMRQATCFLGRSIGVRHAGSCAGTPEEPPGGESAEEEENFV
Assay [9] has as its target Dickkopf-related protein 1 (Homo sapiens) (UniProt O94907). The experiment in a line: small molecules binding DKK1 protein – biochemical, small-molecule microarray, 635 nm fluorescence scan, primary screen (AID 1106).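 Further: score merges emission near 667 nm with signal to noise over three replicate slides.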 The settings on record: higher = more signal.
Assay [10] relates to Inhibin beta A chain (activin A). Nature of the assay: small molecules binding activin A – biochemical, small-molecule microarray, 635 nm fluorescence scan, primary screen (AID 1107).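 Further: mouse activin A protein probed at 4.33 µg/mL on printed slides; score merges bound-protein fluorescence near 667 nm with spot signal-to-noise.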 Conditions: INHBA, higher = more signal.
Assay [11] deals with Human papillomavirus type 1a protein E7 (residues 44-93). The experiment in a line: small molecules binding HPV E7 44-93 – biochemical, small-molecule microarray, residues 44-93, 635 nm fluorescence, primary screen (AID 1108).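 Further: E7 fragment applied at 1 µg/mL in TBST for 1 h at 4 C; score combines spot fluorescence with its signal to noise ratio.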 The settings on record: fluorescence 635 nm, higher = more signal.
The nature of assay [12]: hepatitis C replication reporter changes, two-sided – Huh7 cells, luciferase reporter, HCV replication inhibitor project, primary screen (AID 1109).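 Further: huh7 hepatoma cells harbouring a luciferase neomycin HCV replicon reporter; luciferase luminescence as measure of HCV replicon replication; test concentration not given here.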 Conditions: Huh7 HCV replicon luciferase reporter, 48 h; higher = more signal.
For assay [13], the target named is Left-right determination factor 2 (Homo sapiens) (UniProt O00292). Nature of the assay: small molecules binding LEFTY2 protein – biochemical, small-molecule microarray, 635 nm fluorescence scan, primary screen (AID 1110). Conditions: higher = more signal.
Sequence of Left-right determination factor 2 (Homo sapiens) (O00292 whole entry, looked up): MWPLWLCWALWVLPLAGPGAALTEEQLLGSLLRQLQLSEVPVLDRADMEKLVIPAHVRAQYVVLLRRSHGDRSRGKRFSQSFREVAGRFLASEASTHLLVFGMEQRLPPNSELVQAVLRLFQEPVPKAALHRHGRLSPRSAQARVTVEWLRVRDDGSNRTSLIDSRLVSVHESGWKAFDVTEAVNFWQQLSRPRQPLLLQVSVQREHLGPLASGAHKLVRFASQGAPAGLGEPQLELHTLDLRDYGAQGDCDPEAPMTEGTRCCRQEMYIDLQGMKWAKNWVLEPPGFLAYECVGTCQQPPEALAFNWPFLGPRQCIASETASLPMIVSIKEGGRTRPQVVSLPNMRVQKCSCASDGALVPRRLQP
Assay [14] concerns the target Calmodulin-1 (Homo sapiens) (UniProt P0DP23). Nature of the assay: small molecules binding calmodulin-1 with EGTA – biochemical, small-molecule microarray, Cy5-labelled CALM1, profiling panel (AID 1111).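 Further: labelled calmodulin applied in Tris saline Tween buffer holding calcium plus EGTA and DTT.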 The settings on record: Cy5-CALM1 binding fluorescence, higher = more signal.
The target is the same in assay [15]. The experiment in a line: small molecules binding Ca-loaded calmodulin-1 – biochemical, small-molecule microarray, Cy5-labelled CALM1, plus calcium, artefact control for SMM control-protein annotation, profiling panel (AID 1112).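 Further: score merges spot fluorescence with signal to noise from triplicate slides.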 Conditions: Cy5-CALM1 binding fluorescence, higher = more signal.
Assay [16] in a line: probe aWnt5a binding to arrayed compounds – biochemical, biotinylated probe, 635/667 nm fluorescence, primary screen (AID 1113).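 Further: score merges 667 nm fluorescence intensity with signal-to-noise per printed feature.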 Conditions: small-molecule microarray, higher = more signal.
Assay [17] is described as follows: probe aShh binding to arrayed compounds – biochemical, biotinylated probe, 635/667 nm fluorescence, primary screen (AID 1114).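 Further: probe is biotin-labelled aShh protein from a stem cell growth factor screen; measures binding of labelled protein to compounds printed on the slide; score merges feature fluorescence at 667 nm with signal-to-noise.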 The settings on record: small-molecule microarray, higher = more signal.
Assay [18] in a line: probe aNog binding to arrayed compounds – biochemical, biotinylated probe, 635/667 nm fluorescence, primary screen (AID 1115).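 Further: probe is biotinylated aNog protein used at 0.15 µg/mL for 1 h at 4 C; z-score combines 667 nm fluorescence of each spot with its signal to noise.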 The settings on record: small-molecule microarray, higher = more signal.
Assay [19] deals with Torsin-1A-interacting protein 1 (Homo sapiens) (UniProt Q5JTV8). Nature of the assay: compound microarray binding of lysate hLAP1 – cell lysate, small-molecule microarray, COS7 lysate, 635/667 nm fluorescence, primary screen (AID 1116). Conditions: 635 nm fluorescence, higher = more signal.
Sequence of Torsin-1A-interacting protein 1 (Homo sapiens) (Q5JTV8 whole entry, looked up): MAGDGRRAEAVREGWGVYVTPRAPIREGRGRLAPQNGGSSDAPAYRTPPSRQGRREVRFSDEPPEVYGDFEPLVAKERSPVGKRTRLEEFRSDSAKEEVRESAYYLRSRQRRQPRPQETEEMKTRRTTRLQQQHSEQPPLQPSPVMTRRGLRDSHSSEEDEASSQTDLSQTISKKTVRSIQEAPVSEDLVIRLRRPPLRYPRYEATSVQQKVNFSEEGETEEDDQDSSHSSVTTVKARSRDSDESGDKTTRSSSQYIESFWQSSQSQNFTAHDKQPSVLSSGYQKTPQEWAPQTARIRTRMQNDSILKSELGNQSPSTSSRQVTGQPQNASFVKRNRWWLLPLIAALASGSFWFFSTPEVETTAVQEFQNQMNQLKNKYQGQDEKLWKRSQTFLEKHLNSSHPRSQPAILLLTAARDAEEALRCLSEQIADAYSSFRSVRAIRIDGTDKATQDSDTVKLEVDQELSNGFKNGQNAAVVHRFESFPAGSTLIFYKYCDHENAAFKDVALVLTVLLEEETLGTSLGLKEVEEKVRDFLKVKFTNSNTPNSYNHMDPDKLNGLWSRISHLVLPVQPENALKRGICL
In assay [20] the target is Alpha-bungarotoxin (Bungarus multicinctus) (UniProt P60615). Nature of the assay: compounds binding labelled alpha-BTX control protein – biochemical, small-molecule microarray, Alexa647 label, 635/667 nm fluorescence, artefact control for SMM control protein annotation, profiling panel (AID 1117). Conditions: alpha-BTX-A647 binding fluorescence, higher = more signal.
Sequence of Alpha-bungarotoxin (Bungarus multicinctus) (P60615 whole entry, looked up): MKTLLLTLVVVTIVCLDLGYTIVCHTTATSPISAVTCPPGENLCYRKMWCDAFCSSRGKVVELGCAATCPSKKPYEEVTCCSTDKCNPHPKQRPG

Sequence of Dickkopf-related protein 1 (Homo sapiens) (O94907 whole entry, looked up): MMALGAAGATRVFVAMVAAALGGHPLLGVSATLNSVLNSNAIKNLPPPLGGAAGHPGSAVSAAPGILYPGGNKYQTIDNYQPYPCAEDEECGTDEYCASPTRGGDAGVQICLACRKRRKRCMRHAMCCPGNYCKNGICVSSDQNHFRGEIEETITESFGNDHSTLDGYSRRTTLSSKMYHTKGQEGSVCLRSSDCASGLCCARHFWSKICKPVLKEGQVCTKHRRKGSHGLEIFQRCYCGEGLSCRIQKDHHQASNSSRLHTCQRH

`CC(C)C[C@@H]1NC(=O)[C@@H]2C[C@H](C(=O)NCCCCCC[N+](C)(C)C)[C@H](c3cccc(OCCO)c3)N2C1=O`: the composite z-score in assay [1] is 1.78; in assay [2], -0.294; in assay [3] it was 0.512; in assay [5], 0.225; in assay [6] it was 0.221; in assay [7] it was -0.138. In addition, the composite z-score was -0.168 in assay [8]; 0.449 in assay [9]; 0.327 in assay [10]; 1.31 in assay [11]; -0.184 in assay [13]; -0.105 in [14]. Besides, the composite z-score is -0.744 in [15]; -0.156 in assay [16]; -0.0234 in assay [17]; -0.249 in assay [18]; 0.369 in [19]; 0.446 in assay [20]. In addition, the results for the z-score in assay [4] and in [12] were -0.261 (inactive) and -0.926, respectively.

Consider `COC(=O)[C@@]1(Cc2ccccc2CN=[N+]=[N-])N=C(c2ccc(OCCCO)cc2)O[C@H]1c1ccccc1`, for which the composite z-score in assay [1] was 1.13; in assay [2], 0.789; in [3], 0.966; in assay [5], -0.438; in assay [6], -0.0487; in [7], -0.0819. For the same compound, the composite z-score was -0.153 in assay [8]; -0.459 in assay [9]; 1.13 in assay [10]; 0.155 in [11]; -0.59 in [13]; -0.426 in [14]. For the same compound, the composite z-score was 0.161 in assay [15]; 0.0101 in assay [16]; -0.0375 in assay [17]; 1.48 in [18]; 1.42 in [19]; 0.779 in assay [20]. Also, the values for the z-score in assay [4] and in assay [12] were 0.31 (inactive) and -3.09, respectively.

Consider `C=C(COC)C(=O)CC[C@H](OC(=O)c1cccnc1)c1ccc(CO)o1`, for which the composite z-score is 1.44 in [1]; -0.424 in [2]; -0.686 in assay [3]; 0.905 in [5]; 0.596 in [6]; 0.393 in assay [7]. Further, the composite z-score in [8] is 1.3; in [9] it was 1.42; in assay [10], 0.488; in assay [11], -0.132; in assay [13], 0.879; in assay [14], -0.502. Besides, the composite z-score in [15] is -0.875; in [16], -0.167; in [17], -0.214; in [18], -0.447; in assay [19], 0.659; in [20] it was -0.0505. Also, the results for the z-score in assay [4] and in [12] were 0.591 (inactive) and -1.05, respectively.

For the compound `COc1ccc([Si](C)(C)[C@H]2[C@H](CCO)O[C@@]3(C(=O)N(Cc4ccccc4)c4ccc(N5CCOC5=O)cc43)[C@@H]2C)cc1`, the composite z-score in assay [1] is 0.821; in assay [2], 0.0261; in [3], -0.214; in assay [5], 0.977; in assay [6], 0.411; in [7] it was 0.398. Moreover, the composite z-score in [8] was 0.277; in assay [9], 0.0837; in [10], 0.212; in assay [11], 0.27; in assay [13] it was 0.28; in [14] it was 0.284. The composite z-score in assay [15] is 0.299; in [16], -0.0239; in assay [17], 0.0062; in [18], 0.325; in [19] it was 0.673; in assay [20], 0.0997. Further, the z-score in assay [4] is -0.711 (inactive); in assay [12] it was -4.13.

`C=C(/C(=C/C[C@H](OC(=O)c1ccncc1)c1ccccc1OCCO)c1cnc2ccccc2c1)C(C)C`: the composite z-score in assay [1] is 1.06; in assay [2], -0.117; in [3], 0.37; in [5] it was 1.47; in assay [6] it was 1.06; in assay [7], 1.15. In addition, the composite z-score in assay [8] was determined as 1.59; in assay [9] it was 1.07; in assay [10], 1.72; in assay [11], 1.41; in assay [13], 1.05; in [14] it was 0.547. Besides, the composite z-score was -0.558 in [15]; 0.0374 in assay [16]; 0.172 in assay [17]; -0.0809 in assay [18]; 0.358 in [19]; 1.73 in [20]. Also, the z-score is 0.82 (inactive) in assay [4] and -2.63 in [12].

In the case of `C[C@]1(C(=O)NCCN2CCOCC2)c2ccccc2C(=O)N(Cc2cc(F)cc(C(F)(F)F)c2)[C@H]1c1ccc(CO)cc1`, the composite z-score in assay [1] was 1.81; in [2], -0.0342; in assay [3], 0.841; in assay [5], -0.134; in assay [6], -0.626; in [7], -1.01. Besides, the composite z-score in assay [8] was -0.0362; in assay [9] it was -0.876; in assay [10], 0.59; in assay [11] it was 1.38; in assay [13], -1.37; in assay [14], -0.17. The composite z-score is -1.02 in [15]; -0.148 in [16]; -0.0222 in [17]; -0.41 in [18]; 1.88 in [19]; 2.4 in assay [20]. Moreover, the z-score in [4] is -0.0156 (inactive); in assay [12] it was -1.06.
